Experimental findings from PubChem BioAssay (EPA / NIEHS) are described below.

Experiment [1] is described as follows: ATG_GRE_CIS: Attagene CIS-FACTORIAL HepG2 Assay for human Glucocorticoid Response Elements (GRE) (AID 2282947). The conditions noted are these: HepG2 GRE cis-reporter, Attagene multiplex mRNA; actives raise or lower the signal. A digest of the protocol: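 Endogenous transcription factor activity is read through cis-element reporter constructs transiently transfected into HepG2 cells. After 24 h treatment, labelled RT-PCR products are resolved by capillary electrophoresis; DMSO sets baseline for bidirectional curve fitting.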

A short description of experiment [2]: ATG_M_32_CIS: Attagene CIS-FACTORIAL HepG2 Assay for M32 Transcription Factor (Internal Marker) (AID 2282949).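 Note: background control marker of the multiplexed CIS panel rather than a real target.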 Conditions: HepG2 Attagene cis-factorial M32 reporter, mRNA; actives raise or lower the signal. A digest of the protocol:
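Internal background marker read-out: RT-PCR/capillary electrophoresis fluorescence of reporter transcripts from transiently transfected HepG2 cells after 24 h chemical exposure. Activity fitted bidirectionally relative to DMSO negative control.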

The nature of experiment [3]: ATG_M_06_CIS: Attagene CIS-FACTORIAL HepG2 Assay for M06 Transcription Factor (Internal Marker) (AID 2282950). The conditions noted are these: HepG2 Attagene CIS-FACTORIAL M06 internal marker reporter; actives raise or lower the signal. Put shortly: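 Steps: transfect HepG2 with multiplexed cis-element reporter constructs; dose chemical 24 h; extract RNA with DNase treatment; reverse-transcribe, PCR-amplify, 6-FAM label, HpaI digest; separate fragments by capillary electrophoresis. Activity fitted both directions versus DMSO.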

For experiment [4], the target named is Hypoxia-inducible factor 1-alpha (Homo sapiens) (UniProt Q16665). The experiment can be described thus: ATG_HIF1a_CIS: Attagene CIS-FACTORIAL HepG2 Assay for human Hypoxia Inducible Factor 1 (HIF1A) (AID 2282951). Conditions: HepG2 Attagene cis-factorial HIF1a reporter transcription; actives raise or lower the signal. A digest of the protocol: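 Cis-element reporter constructs were transiently transfected into HepG2 cells, which were treated for 24 h; reporter RNA was reverse-transcribed, amplified, labelled and resolved by capillary electrophoresis.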

Experiment [5] deals with Hepatocyte nuclear factor 6 (Homo sapiens) (UniProt Q9UBC0). As to the kind of experiment: ATG_HNF6_CIS: Attagene CIS-FACTORIAL HepG2 Assay for human Hepatocyte Nuclear Factor 6 (HNF6) (AID 2282952). Conditions: HepG2 Attagene cis-factorial HNF6 reporter transcription; actives raise or lower the signal. A digest of the protocol: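 Transiently transfected HepG2 cells expressing cis-regulated reporter transcription units were exposed to chemical for 24 h in a 24-well format. Reporter transcript abundance was determined by fluorescence capillary electrophoresis.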

The target in experiment [6] is Heat shock factor protein 1 (Homo sapiens) (UniProt Q00613). As to the kind of experiment: ATG_HSE_CIS: Attagene CIS-FACTORIAL HepG2 Assay for human Heat Shock Transcription Factor 1 (HSE) (AID 2282953). The conditions noted are these: HepG2 HSE cis-reporter, Attagene RNA transcription; actives raise or lower the signal. Put shortly:
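Cells were transfected with cis-element-driven reporter constructs, dosed for 24 h, then total RNA was reverse-transcribed and reporter cDNA amplified, FAM-labelled and digested with HpaI. Fragments were resolved by capillary electrophoresis; gain or loss was fitted against DMSO.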

Experiment [7] is described as follows: ATG_MRE_CIS: Attagene CIS-FACTORIAL HepG2 Assay for human Metal Responsive Element (MRE) (AID 2282954). Conditions: HepG2 MRE cis-reporter transcription, Attagene multiplex; actives raise or lower the signal. Put shortly:
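Fluorescent reporter fragments separated by capillary electrophoresis give mRNA induction for the MRE unit after 24 h treatment of transfected HepG2 cells. Endogenous transcription-factor activity is read; DMSO serves as negative control and baseline.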

The nature of experiment [8]: ATG_PBREM_CIS: Attagene CIS-FACTORIAL HepG2 Assay for human Phenobarbital-responsive Enhancer Module (PBREM) (AID 2282955). Conditions: HepG2 PBREM cis-reporter, Attagene multiplexed transcription; actives raise or lower the signal. A digest of the protocol: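 Multiplexed cis-reporter readout in human hepatoma HepG2 cells; PBREM-regulated transcript quantified after 24 h exposure by fluorescent RT-PCR fragment analysis. Signal changes up or down fitted relative to DMSO.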

Experiment [9] deals with Paired box protein Pax-6 (Homo sapiens) (UniProt P26367). As to the kind of experiment: ATG_Pax6_CIS: Attagene CIS-FACTORIAL HepG2 Assay for human Paired Box 6 (PAX6) (AID 2282956). The conditions noted are these: HepG2 CIS-FACTORIAL PAX6 reporter transcription, RNA readout; actives raise or lower the signal. Put shortly:
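HepG2 cells transiently transfected with cis-promoter-driven multiplexed reporter units sensing endogenous transcription factor activity; 24 h chemical exposure. Reporter mRNA quantified by RT-PCR, 6-FAM labelling, HpaI digestion and capillary electrophoresis; bidirectional fit versus DMSO baseline.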

Experiment [10] is described as follows: ATG_PXRE_CIS: Attagene CIS-FACTORIAL HepG2 Assay for human Pregnane X Receptor Element (PXRE) (AID 2282957). Conditions: HepG2 Attagene CIS-FACTORIAL PXRE reporter, mRNA; actives raise or lower the signal. A digest of the protocol: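 Cis-element reporter mRNA in human hepatoma HepG2 cells is measured 24 h post-dosing by RT-PCR, primer-extension labeling and capillary electrophoresis; gain or loss of signal is fitted relative to DMSO.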

Experiment [11] is described as follows: ATG_PPRE_CIS: Attagene CIS-FACTORIAL HepG2 Assay for human Peroxisome Proliferator-activated Response Element (PPRE) (AID 2282958). Conditions: HepG2 PPRE cis-element reporter, Attagene transcription factor profiling; actives raise or lower the signal. Put shortly: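 DMSO served as negative control and baseline for bidirectional curve fitting. Signal came from PPRE-regulated reporter mRNA in HepG2 cells, measured 24 h post-dosing by RT-PCR, 6-FAM primer extension and capillary electrophoresis.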

The nature of experiment [12]: ATG_RORE_CIS: Attagene CIS-FACTORIAL HepG2 Assay for human RAR-related Orphan Receptor Element (RORE) (AID 2282959). Conditions: HepG2 Attagene cis-factorial RORE reporter, mRNA; actives raise or lower the signal. Put shortly:
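Transfect HepG2 with MRTUs; treat 24 h; extract RNA; RT with oligo(dT); PCR with reporter-specific primers; 6-FAM primer extension; HpaI digest 2 h at 37 C; capillary electrophoresis. Fit vs DMSO, bidirectional.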

A short description of experiment [13]: ATG_Sox_CIS: Attagene CIS-FACTORIAL HepG2 Assay for human SRY-box transcription factor (SOX) (AID 2282960). Conditions: HepG2 Attagene cis-factorial SOX reporter, mRNA; actives raise or lower the signal. Put shortly:
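Fluorescence-labelled cDNA fragments from reporter transcripts, sized by CE, give the signal. Cells: HepG2, transiently transfected with cis-regulated reporter units. Exposure 24 h; DMSO negative control; bidirectional curve fitting.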

Experiment [14] concerns the target Transcription factor Sp1 (Homo sapiens) (UniProt P08047). As to the kind of experiment: ATG_Sp1_CIS: Attagene CIS-FACTORIAL HepG2 Assay for human Specificity Protein 1 (Sp1) (AID 2282961). The conditions noted are these: HepG2 Sp1 cis-reporter transcription, actives raise or lower the signal. A digest of the protocol:
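Chemicals are dosed onto HepG2 cells transfected with multiple cis-promoter reporter constructs, and after 24 h reporter RNA is reverse-transcribed, PCR-amplified and resolved by capillary electrophoresis for fluorescence quantitation; activity is scored up or down against DMSO.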

A short description of experiment [15]: ATG_SREBP_CIS: Attagene CIS-FACTORIAL HepG2 Assay for human Sterol Regulatory Element Binding (SREBP) (AID 2282962). The conditions noted are these: HepG2 Attagene cis-factorial SREBP reporter, mRNA; actives raise or lower the signal. A digest of the protocol:
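HepG2 cells transiently transfected with multiplexed cis-promoter reporter units sensing endogenous transcription factors; reporter mRNA measured 24 h after dosing by RT-PCR, 6-FAM labeling, HpaI digestion and capillary electrophoresis. Bidirectional fit versus DMSO.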

A short description of experiment [16]: ATG_TA_CIS: Attagene CIS-FACTORIAL HepG2 Assay for human TA Basal Promoter (AID 2282964). Conditions: HepG2 Attagene CIS-factorial TA basal promoter reporter; actives raise or lower the signal. Put shortly: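 Steps: transfect HepG2 with MRTUs; dose 24 h; isolate RNA, DNase-treat, reverse-transcribe; PCR and FAM-label reporter cDNA; digest with HpaI 2h at 37 C; run capillary electrophoresis. Activity fitted both directions against DMSO.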

Experiment [17] in a line: ATG_TCF_b_cat_CIS: Attagene CIS-FACTORIAL HepG2 Assay for human T-Cell-Factor with beta-catenin (TCF/b-cat) (AID 2282965). The conditions noted are these: HepG2 TCF/beta-catenin cis-reporter transcription, actives raise or lower the signal. A digest of the protocol: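 HepG2, transient MRTU transfection, cis-element-driven reporters (endogenous TFs). 24 h compound exposure. Readout: reporter mRNA by RT-PCR + 6-FAM primer extension, HpaI digest, capillary electrophoresis. Gain/loss fit vs DMSO baseline.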

Experiment [18] is described as follows: ATG_ISRE_CIS: Attagene CIS-FACTORIAL HepG2 Assay for human Interferon Regulatory Factor 1 (IRF1) binding to an Interferon-Stimulated Response Element (ISRE) (AID 2282948). Conditions: HepG2 ISRE cis-reporter (Attagene), mRNA transcription readout; actives raise or lower the signal. A digest of the protocol: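 Transiently transfected HepG2 cells carrying cis-element reporter units, dosed 24 hours. Reporter mRNA quantified by RT-PCR, fluorescent primer extension, HpaI digestion and capillary electrophoresis. Bidirectional fitting relative to DMSO.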

Experiment [19] addresses Signal transducer and activator of transcription 3 (Homo sapiens) (UniProt P40763). The experiment can be described thus: ATG_STAT3_CIS: Attagene CIS-FACTORIAL HepG2 Assay for human Signal Transducer and Activator of Transcription 3 (STAT3) (AID 2282963). Conditions: HepG2, Attagene cis-factorial STAT3 reporter transcription; actives raise or lower the signal. Put shortly: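 Values derive from bidirectional fits relative to DMSO of reporter mRNA levels, measured by RT-PCR with capillary electrophoresis, in HepG2 cells carrying transiently transfected cis-regulated reporter units and exposed 24 h.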

Calls of active or inactive are those of the source. Rule for the calls: active = hit-call score of the fitted dose curve at least 0.9, where 1 is the maximum; inactive = score below 0.9.

Hepatocyte nuclear factor 6 (Homo sapiens), sequence (Q9UBC0 whole entry, looked up): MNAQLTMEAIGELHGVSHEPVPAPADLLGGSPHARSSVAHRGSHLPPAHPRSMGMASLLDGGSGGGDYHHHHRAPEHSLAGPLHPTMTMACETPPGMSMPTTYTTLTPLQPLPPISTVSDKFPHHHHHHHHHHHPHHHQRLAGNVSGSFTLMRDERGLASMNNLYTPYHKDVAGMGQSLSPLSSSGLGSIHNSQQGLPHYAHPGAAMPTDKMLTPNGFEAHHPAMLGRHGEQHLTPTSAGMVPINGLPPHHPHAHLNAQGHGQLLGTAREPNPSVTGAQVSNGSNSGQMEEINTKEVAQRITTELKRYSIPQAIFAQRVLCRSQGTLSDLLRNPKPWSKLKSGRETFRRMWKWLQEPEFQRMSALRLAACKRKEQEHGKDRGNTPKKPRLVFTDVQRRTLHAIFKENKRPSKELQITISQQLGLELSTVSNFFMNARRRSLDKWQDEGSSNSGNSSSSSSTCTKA
Paired box protein Pax-6 (Homo sapiens), sequence (P26367 whole entry, looked up): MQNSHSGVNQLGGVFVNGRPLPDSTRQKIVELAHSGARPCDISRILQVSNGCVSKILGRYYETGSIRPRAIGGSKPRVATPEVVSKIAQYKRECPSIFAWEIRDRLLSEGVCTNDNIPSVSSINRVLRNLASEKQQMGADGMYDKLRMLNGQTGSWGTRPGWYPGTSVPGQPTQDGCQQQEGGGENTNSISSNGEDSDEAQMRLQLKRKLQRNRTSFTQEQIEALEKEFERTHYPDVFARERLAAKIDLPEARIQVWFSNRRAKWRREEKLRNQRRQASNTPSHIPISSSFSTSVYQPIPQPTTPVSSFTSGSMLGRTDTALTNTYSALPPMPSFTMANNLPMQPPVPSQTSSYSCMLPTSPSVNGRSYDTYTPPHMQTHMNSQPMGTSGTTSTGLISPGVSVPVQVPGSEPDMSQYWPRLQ
Hypoxia-inducible factor 1-alpha (Homo sapiens), sequence (Q16665 whole entry, looked up): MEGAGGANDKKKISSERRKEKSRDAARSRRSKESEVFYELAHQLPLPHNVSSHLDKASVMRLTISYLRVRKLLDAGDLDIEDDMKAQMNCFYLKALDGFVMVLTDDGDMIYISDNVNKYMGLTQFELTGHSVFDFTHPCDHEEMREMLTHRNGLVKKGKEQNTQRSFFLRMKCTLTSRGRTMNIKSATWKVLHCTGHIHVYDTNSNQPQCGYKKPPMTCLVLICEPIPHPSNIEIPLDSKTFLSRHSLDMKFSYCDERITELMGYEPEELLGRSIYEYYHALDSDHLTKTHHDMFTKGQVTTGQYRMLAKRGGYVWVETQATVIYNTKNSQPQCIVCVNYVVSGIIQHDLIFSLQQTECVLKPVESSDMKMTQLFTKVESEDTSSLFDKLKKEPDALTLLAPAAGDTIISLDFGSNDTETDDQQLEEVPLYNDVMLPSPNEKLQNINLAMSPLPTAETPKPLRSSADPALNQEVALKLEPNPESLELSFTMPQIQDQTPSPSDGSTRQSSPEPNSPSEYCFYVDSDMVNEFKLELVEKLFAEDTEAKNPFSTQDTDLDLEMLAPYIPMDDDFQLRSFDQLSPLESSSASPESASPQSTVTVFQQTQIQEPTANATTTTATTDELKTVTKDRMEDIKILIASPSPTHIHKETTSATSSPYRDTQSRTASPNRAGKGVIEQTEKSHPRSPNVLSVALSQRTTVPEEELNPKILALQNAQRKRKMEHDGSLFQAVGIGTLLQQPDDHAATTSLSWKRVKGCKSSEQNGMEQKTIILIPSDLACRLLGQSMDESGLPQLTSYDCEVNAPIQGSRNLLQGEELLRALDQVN
Signal transducer and activator of transcription 3 (Homo sapiens), sequence (P40763 whole entry, looked up): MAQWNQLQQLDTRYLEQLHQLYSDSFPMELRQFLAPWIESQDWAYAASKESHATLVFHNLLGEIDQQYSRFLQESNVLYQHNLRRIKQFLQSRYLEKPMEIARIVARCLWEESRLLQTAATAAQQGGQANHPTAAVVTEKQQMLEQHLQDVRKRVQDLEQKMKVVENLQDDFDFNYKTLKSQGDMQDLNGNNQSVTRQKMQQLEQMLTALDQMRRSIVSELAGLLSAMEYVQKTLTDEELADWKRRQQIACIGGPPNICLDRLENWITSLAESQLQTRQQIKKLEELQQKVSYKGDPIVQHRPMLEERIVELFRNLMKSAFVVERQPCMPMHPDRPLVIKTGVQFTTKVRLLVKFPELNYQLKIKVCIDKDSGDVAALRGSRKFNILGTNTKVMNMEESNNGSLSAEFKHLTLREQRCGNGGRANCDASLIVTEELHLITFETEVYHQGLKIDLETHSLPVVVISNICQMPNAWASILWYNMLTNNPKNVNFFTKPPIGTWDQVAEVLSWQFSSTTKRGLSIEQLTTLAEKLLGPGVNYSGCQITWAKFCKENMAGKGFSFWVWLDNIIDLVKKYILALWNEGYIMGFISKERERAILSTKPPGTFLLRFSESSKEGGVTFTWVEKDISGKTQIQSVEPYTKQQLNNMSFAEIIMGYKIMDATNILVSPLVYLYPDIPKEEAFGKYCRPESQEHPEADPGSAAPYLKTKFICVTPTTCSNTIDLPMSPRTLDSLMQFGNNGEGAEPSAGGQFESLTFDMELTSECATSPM
Transcription factor Sp1 (Homo sapiens), sequence (P08047 whole entry, looked up): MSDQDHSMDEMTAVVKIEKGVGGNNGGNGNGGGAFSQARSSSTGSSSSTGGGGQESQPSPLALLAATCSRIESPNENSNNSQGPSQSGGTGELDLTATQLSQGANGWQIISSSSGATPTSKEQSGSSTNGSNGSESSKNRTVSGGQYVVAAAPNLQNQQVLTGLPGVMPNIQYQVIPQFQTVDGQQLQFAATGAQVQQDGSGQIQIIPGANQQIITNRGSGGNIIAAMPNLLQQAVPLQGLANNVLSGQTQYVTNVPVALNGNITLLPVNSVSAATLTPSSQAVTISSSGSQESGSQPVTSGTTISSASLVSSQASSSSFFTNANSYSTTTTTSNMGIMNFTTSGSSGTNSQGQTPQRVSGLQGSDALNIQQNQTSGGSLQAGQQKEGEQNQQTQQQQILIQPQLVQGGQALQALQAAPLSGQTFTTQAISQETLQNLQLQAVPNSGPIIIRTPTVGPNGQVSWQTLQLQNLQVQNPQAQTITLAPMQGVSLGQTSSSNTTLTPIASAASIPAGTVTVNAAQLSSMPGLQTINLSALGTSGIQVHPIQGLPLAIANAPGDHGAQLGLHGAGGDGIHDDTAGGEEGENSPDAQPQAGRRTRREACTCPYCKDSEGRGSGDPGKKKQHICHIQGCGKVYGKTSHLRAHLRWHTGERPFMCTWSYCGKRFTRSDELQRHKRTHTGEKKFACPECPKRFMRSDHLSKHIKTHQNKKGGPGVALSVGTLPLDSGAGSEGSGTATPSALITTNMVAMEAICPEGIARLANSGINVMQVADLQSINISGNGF
Heat shock factor protein 1 (Homo sapiens), sequence (Q00613 whole entry, looked up, the tested form may be a part): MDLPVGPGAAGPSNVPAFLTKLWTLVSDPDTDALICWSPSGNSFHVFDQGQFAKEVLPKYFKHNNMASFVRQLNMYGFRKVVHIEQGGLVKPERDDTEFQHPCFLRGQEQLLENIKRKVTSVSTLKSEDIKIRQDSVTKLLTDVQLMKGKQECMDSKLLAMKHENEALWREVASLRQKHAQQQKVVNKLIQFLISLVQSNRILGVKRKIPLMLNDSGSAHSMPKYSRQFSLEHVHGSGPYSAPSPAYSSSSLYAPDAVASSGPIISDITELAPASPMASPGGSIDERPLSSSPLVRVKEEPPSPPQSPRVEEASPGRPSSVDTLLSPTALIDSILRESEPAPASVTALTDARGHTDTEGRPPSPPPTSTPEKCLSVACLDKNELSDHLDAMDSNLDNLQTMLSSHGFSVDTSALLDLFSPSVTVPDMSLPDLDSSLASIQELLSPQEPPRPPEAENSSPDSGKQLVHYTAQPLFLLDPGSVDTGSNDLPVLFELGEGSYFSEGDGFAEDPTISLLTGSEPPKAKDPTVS

By AC50 is commonly meant the concentration at which the activity in the assay is half-maximal. `c1ccc(CNCc2ccccc2)cc1`: the molecule was classed as inactive in experiment [1], in experiment [2], in experiment [3], in experiment [4], in experiment [5] and in [6]. Moreover, the outcome in experiment [7], in experiment [8], in experiment [9], in [11], in experiment [12] and in experiment [13] was inactive. For the same molecule, the outcome in experiment [14], in experiment [15], in experiment [16] and in experiment [17] was inactive. Besides, the concentration at half-maximal activity (AC50) in [10] was 36 µM (active).
In the case of `COc1ccc2nc(N)sc2c1`, the call in [1], in experiment [18], in experiment [2], in experiment [4], in [5] and in experiment [7] was inactive. The outcome in [8], in experiment [9], in experiment [10], in experiment [14], in experiment [15] and in experiment [19] was inactive. Moreover, the outcome in [17] was inactive.
With `CC(=O)NS(=O)(=O)c1ccc(N)cc1`, the molecule was called inactive in [1], in [18], in experiment [2], in experiment [3], in [5] and in [6]. Besides, the molecule was called inactive in [7], in [8], in experiment [9], in experiment [10], in [12] and in experiment [13]. The molecule was classed as inactive in experiment [14], in [15], in experiment [19] and in experiment [17].
In the case of `CC1(C)S[C@@H]2[C@H](NC(=O)COc3ccccc3)C(=O)N2[C@H]1C(=O)O`, the outcome in [1], in experiment [18], in experiment [2], in [5], in [6] and in experiment [7] was inactive. For the same molecule, the outcome in experiment [8], in experiment [9], in experiment [12], in experiment [13], in experiment [15] and in experiment [19] was inactive. Moreover, the call in [16] was inactive. The half-maximal activity concentration (AC50) in experiment [10] was 4.35 µM (active).
Consider `O=C(OCC1CCC2OC2C1)C1CCC2OC2C1` (stereo not drawn), for which the result in [1], in [2], in [3], in [4], in experiment [5] and in [6] was inactive. Besides, the molecule was called inactive in experiment [7], in experiment [8], in experiment [9], in [10], in experiment [11] and in [12]. For the same molecule, the call in experiment [13], in experiment [15], in [19], in [16] and in experiment [17] was inactive.
As for `O=C(O)c1ccccc1Nc1cccc(C(F)(F)F)c1`, the outcome in experiment [1], in experiment [18], in experiment [2], in [3], in [5] and in experiment [6] was inactive. Besides, the outcome in experiment [8], in experiment [9], in experiment [13], in experiment [14], in experiment [19] and in [17] was inactive. In addition, the half-maximal activity concentration (AC50) in [7] is 100 µM (active); in [10], 5.5 µM (active); in experiment [11], 33 µM (active); in [12], 100 µM (active); in [15], 26.5 µM (active).
As to `Nc1ccc(N=Nc2ccccc2)c(N)n1`, the molecule was classed as inactive in [1], in [18], in [2], in experiment [5], in [6] and in [8]. The molecule was classed as inactive in experiment [9], in experiment [10], in experiment [13], in experiment [19] and in experiment [16]. Moreover, the AC50 in [7] is 69.9 µM (active); in experiment [11], 100 µM (active); in experiment [12], 51.6 µM (active).
